{
  "source": "PubChem BioAssay (EPA / NIEHS)",
  "note": "The source made the active and inactive calls. The calls were made as follows: active = hit-call score of the fitted dose curve at least 0.9, where 1 is the maximum; inactive = score below 0.9.",
  "data": [
    {"test": "ATG_EGR_CIS: Attagene CIS-FACTORIAL HepG2 Assay for human Early Growth Response 1 (EGR1) (AID 2282938)", "conditions": "HepG2 Attagene CIS-FACTORIAL EGR reporter mRNA; actives raise or lower the signal", "method_in_brief": "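HepG2 cells transiently transfected with cis-element-driven multiplexed reporter units, dosed for 24 h. EGR1-element reporter mRNA quantified by RT-PCR, 6-FAM labelling, HpaI digestion and capillary electrophoresis; bidirectional fit versus DMSO.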", "values": [
      {"compound": "c1ccc2c(c1)Cc1ccccc1-2", "outcome": "inactive"},
      {"compound": "CN1CCN(c2ccccc2/C=C2\\SCCN(c3ccc(Cl)c(Cl)c3)C2=O)CC1", "outcome": "inactive"},
      {"compound": "FC(F)(I)C(F)(F)C(F)(F)C(F)(F)C(F)(F)C(F)(F)I", "AC50": "16.4 µM (active)"},
      {"compound": "CCC(C)(C)C1CCC(O)CC1", "note": "(stereo unspecified)", "outcome": "inactive"},
      {"compound": "CCc1ccc(CCOc2ccc(CC3SC(=O)NC3=O)cc2)nc1", "note": "(stereo unspecified)", "outcome": "inactive"},
      {"compound": "CC(C)(C)CC(C)(C)c1ccc(O)c(-n2nc3ccccc3n2)c1", "outcome": "inactive"},
      {"compound": "CC(C)(C)c1ccc(O)c(C(C)(C)C)c1", "outcome": "inactive"},
      {"compound": "N#C[C@@H]1CC(F)(F)CN1C(=O)CNC1CC2CCC(C1)N2c1ncccn1", "note": "(stereo partly specified)", "outcome": "inactive"},
      {"compound": "NC(=O)N1C(=O)C(C(=O)c2cc(Cl)cs2)c2cc(F)c(Cl)cc21", "note": "(stereo unspecified)", "outcome": "inactive"},
      {"compound": "CCCCCCCCCCCCCCCS(=O)(=O)Oc1ccccc1", "outcome": "inactive"},
      {"compound": "CCCCCCCC(=O)O", "outcome": "inactive"},
      {"compound": "Cc1cc(CCN2CCN(c3nsc4ccccc34)CC2)cc2c1NC(=O)CC2(C)C", "AC50": "4.06 µM (active)"},
      {"compound": "COCC(C)O", "note": "(stereo unspecified)", "outcome": "inactive"},
      {"compound": "CCCCC(CC)COC(=O)CCCCC(=O)OCc1ccccc1", "note": "(stereo unspecified)", "outcome": "inactive"},
      {"compound": "COc1ccc([N+](=O)[O-])cc1N", "outcome": "inactive"},
      {"compound": "CCOC(=O)CC(O)(CC(=O)OCC)C(=O)OCC", "outcome": "inactive"},
      {"compound": "CCCCCCCCC(=O)O", "outcome": "inactive"},
      {"compound": "Cc1cc(C)c(O)c(C)c1", "outcome": "inactive"},
      {"compound": "C#C[C@]1(O)CC[C@H]2[C@@H]3CCC4=CC(=O)CC[C@@H]4[C@H]3CC[C@@]21C", "outcome": "inactive"},
      {"compound": "CCCCC[C@H](O)CC(=O)CCc1ccc(O)c(OC)c1", "outcome": "inactive"},
      {"compound": "NCC(F)(F)C(F)(F)C(F)(F)C(F)(F)C(F)(F)C(F)(F)C(F)(F)F", "outcome": "inactive"}
    ]}
  ]
}
